The source of these data is PubChem BioAssay.

Calls of active or inactive are those of the source. Unless noted, the rule behind the calls is not given here.

Assay [1] in a line: compounds binding Alexa647 anti-His antibody – biochemical, small-molecule microarray, 635 nm fluorescence, artefact control for SMM control protein annotation, primary screen (AID 1128).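 Note: score merges feature fluorescence with signal-to-noise for each printed compound spot.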 Particulars: higher = more signal.
Assay [2] concerns Human papillomavirus type 1a E7 protein (residues 1-88). The experiment in a line: HPV1a E7 small-molecule binders, primary screen, biochemical, small-molecule microarray, residues 1-88, 635 nm (AID 1129). Particulars: small-molecule microarray binding, fluorescence 635 nm; higher = more signal.
Assay [3] deals with Focal adhesion kinase 1 (Homo sapiens) (UniProt Q05397). In words: PTK2 protein binding on printed compound slides – biochemical, small-molecule microarray, 635/667 nm fluorescence, BSA, DTT, primary screen (AID 1130).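 Note: composite of spot emission at 667 nm and signal to noise over triplicate slides.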 The settings on record: 635 nm fluorescence, higher = more signal.
Assay [4] relates to Fibrinogen (Alexa647-labelled). The experiment in a line: Alexa647-fibrinogen binding to printed small molecules – biochemical, small-molecule microarray, 635/667 nm fluorescence, artefact control for SMM control-protein annotation, profiling panel (AID 1131).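 Note: z-score merges 667 nm fluorescence with per-spot signal-to-noise over triplicate slides.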 Particulars: fibrinogen-A647 binding fluorescence, higher = more signal.
Assay [5] deals with Follistatin (Homo sapiens) (UniProt P19883). The experiment in a line: FST protein binding to printed compounds – biochemical, small-molecule microarray, 635/667 nm fluorescence, primary screen (AID 1132). The settings on record: 635 nm fluorescence, higher = more signal.
Assay [6] has as its target Fibroblast growth factor 2 (Homo sapiens) (UniProt P09038). The experiment in a line: basic fibroblast growth factor binding to printed compounds – biochemical, small-molecule microarray, 635/667 nm fluorescence, primary screen (AID 1133). Particulars: FGF2, fluorescence 635/667, higher = more signal.
A short description of assay [7]: JC-1 mitochondrial potential readout, lung cancer cells – cell-based, A549, JC-1 fluorescence, basal, 24 h, 100 nL, profiling panel (AID 1138).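 Note: A549 lung adenocarcinoma cells under basal conditions with no added stimulus; test concentration not given here.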 Particulars: higher = more signal.
Another assay relates to Lefty1. The experiment in a line: Lefty1 protein binding to printed compounds – biochemical, small-molecule microarray, 635/667 nm fluorescence, primary screen (AID 1139). Particulars: fluorescence 635/667, higher = more signal.
Assay [8] deals with wheat germ agglutinin (Triticum aestivum), Alexa647-labelled. The experiment in a line: Alexa647-WGA lectin binding to printed small molecules – biochemical, small-molecule microarray, 635/667 nm fluorescence, artefact control for SMM control-protein annotation, profiling panel (AID 1140).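 Note: score merges 667 nm feature emission with signal to noise over triplicate slides.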 The settings on record: WGA-A647 binding, 635 nm fluorescence, higher = more signal.
Assay [9] has as its target Luciferin 4-monooxygenase (Photinus pyralis) (UniProt P08659). In words: inhibition of purified Photinus pyralis luciferase – biochemical, luminescence, purified enzyme, 2006 set, primary screen (AID 1141).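 Note: cell-free assay with purified firefly luciferase at 100 ng per well in PBS; test concentration not given here.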 The settings on record: purified firefly luciferase, SteadyGlo luminescence, 30 min; higher = more signal, called active from +8 up or from −8 down.
Assay [10] deals with Wnt5a (protein binding on small-molecule microarray). In words: small molecules binding Wnt5a protein – biophysical, small-molecule microarray, 635/667 nm fluorescence, primary screen (AID 1142).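 Note: fluorescence read at 667 nm with signal to noise per printed feature.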 The settings on record: 635 nm fluorescence, higher = more signal.
Assay [11] can be described thus: ATP-based viability of Huh7 replicon cells – cell-based, CellTiter-Glo luminescence, basal, 48 h, cytotoxicity control for HCV replication inhibitor project, primary screen (AID 1143).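 Note: Huh7 hepatoma cells carrying a hepatitis C replication reporter with no stimulus; test concentration not given here.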 The settings on record: higher = more signal, called active from +8 up or from −8 down. (In general: Replicon systems follow genome replication, usually without infectious particles.)

Assay [12] in a line: Pseudomonas biofilm growth suppression – PAO1 strain, BacTiter-Glo luminescence, LB-PBS, primary screen (AID 1144). Particulars: P. aeruginosa PAO1 biofilm, 12 h, higher = more signal.
The nature of assay [13]: basal CRE-LacZ reporter activity in PC12 – cell-based, unstimulated, primary screen (AID 1145). Particulars: no forskolin, luminescence, 4.5 h, higher = more signal, called active from +8 up or from −8 down.
A short description of assay [14]: forskolin-driven CRE-LacZ activity in PC12 – cell-based, CRE-LacZ reporter, forskolin-stimulated, primary screen (AID 1146).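 Note: PC12 cells with 6xCRE LacZ reporter stimulated by forskolin 10 µM; beta-galactosidase reporter signal reflecting CREB driven transcription.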 Particulars: luminescence, 4.5 h, higher = more signal, called active from +8 up or from −8 down.
The target of assay [15] is Streptavidin (Streptomyces avidinii) (UniProt P22629). In words: compounds binding control protein streptavidin – biophysical, small-molecule microarray, 635/667 nm fluorescence, artefact control for SMM compound annotation, primary screen (AID 1147).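 Note: signal reflects streptavidin binding to arrayed compounds as a control protein.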 Particulars: higher = more signal.
Assay [16] can be described thus: probe aInhba binding on compound microarray – biochemical, small-molecule microarray, 635/667 nm fluorescence, primary screen (AID 1148).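 Note: score merges 667nm spot fluorescence with signal-to-noise for antibody binding to printed compounds.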 Particulars: higher = more signal.
Assay [17] addresses Torsin-1A (Homo sapiens) (UniProt O14656). The experiment in a line: TOR1A wild-type binding on microarray – cell lysate, small-molecule microarray, lysate, 635/667 nm, primary screen (AID 1149). The settings on record: COS7 hTOR1A-WT lysate, 635 nm fluorescence, higher = more signal.
Assay [18] shares this target. In words: torsin A mutant lysate binding on microarrays – cell lysate, small-molecule microarray, COS7 lysate, 635/667 nm fluorescence, primary screen (AID 1150).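 Note: score pools 667 nm emission and signal to noise measuring lysate protein binding.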 Particulars: COS7 hTOR1A mutant lysate, 635 nm fluorescence, higher = more signal.
Assay [19] concerns Sonic hedgehog protein (Shh). In words: Sonic hedgehog microarray binding compounds – biochemical, small-molecule microarray, 635/667 nm fluorescence, primary screen (AID 1151).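 Note: Shh protein binding to compounds spotted on small-molecule microarray slides; score combines spot fluorescence intensity with signal-to-noise across triplicate slides.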 Particulars: 635 nm fluorescence, higher = more signal.

Chain of Fibroblast growth factor 2 (Homo sapiens) (P09038 whole entry, looked up): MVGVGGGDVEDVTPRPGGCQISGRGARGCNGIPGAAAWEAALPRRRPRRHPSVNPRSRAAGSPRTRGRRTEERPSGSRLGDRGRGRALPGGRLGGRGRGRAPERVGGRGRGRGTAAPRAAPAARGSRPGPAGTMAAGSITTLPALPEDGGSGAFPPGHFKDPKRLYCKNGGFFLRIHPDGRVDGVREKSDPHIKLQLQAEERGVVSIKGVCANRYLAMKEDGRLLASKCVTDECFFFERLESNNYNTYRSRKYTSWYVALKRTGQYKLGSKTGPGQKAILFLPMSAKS
Chain of Luciferin 4-monooxygenase (Photinus pyralis) (P08659 whole entry, looked up): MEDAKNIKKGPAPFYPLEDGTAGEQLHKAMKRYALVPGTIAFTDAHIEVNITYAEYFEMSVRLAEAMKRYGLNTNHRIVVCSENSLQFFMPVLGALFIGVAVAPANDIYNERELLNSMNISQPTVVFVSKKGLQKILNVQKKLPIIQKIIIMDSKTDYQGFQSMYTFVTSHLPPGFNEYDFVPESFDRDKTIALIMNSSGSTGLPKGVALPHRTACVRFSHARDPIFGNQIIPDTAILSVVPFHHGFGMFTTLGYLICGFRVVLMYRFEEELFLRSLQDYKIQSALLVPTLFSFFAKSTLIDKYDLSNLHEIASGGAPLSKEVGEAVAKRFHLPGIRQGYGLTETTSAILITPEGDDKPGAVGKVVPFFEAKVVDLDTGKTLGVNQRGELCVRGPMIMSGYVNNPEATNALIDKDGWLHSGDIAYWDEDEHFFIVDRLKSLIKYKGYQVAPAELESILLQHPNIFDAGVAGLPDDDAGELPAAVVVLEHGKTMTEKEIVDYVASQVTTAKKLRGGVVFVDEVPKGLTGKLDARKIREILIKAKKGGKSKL
Chain of Torsin-1A (Homo sapiens) (O14656 whole entry, looked up): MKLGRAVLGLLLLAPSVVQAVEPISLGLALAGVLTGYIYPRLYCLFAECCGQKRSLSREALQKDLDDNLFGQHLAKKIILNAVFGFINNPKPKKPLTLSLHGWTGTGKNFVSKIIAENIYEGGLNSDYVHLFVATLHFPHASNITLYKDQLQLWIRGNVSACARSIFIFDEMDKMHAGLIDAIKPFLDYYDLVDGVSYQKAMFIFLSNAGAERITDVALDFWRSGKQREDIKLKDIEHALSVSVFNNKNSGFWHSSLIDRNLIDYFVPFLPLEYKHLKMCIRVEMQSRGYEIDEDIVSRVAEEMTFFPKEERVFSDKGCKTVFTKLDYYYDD
Chain of Streptavidin (Streptomyces avidinii) (P22629 whole entry, looked up): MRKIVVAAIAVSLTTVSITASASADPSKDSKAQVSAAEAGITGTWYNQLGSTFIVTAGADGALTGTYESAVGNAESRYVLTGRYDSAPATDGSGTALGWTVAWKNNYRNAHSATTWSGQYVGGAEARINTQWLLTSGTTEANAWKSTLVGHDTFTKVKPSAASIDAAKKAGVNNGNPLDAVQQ
Chain of Focal adhesion kinase 1 (Homo sapiens) (Q05397 whole entry, looked up): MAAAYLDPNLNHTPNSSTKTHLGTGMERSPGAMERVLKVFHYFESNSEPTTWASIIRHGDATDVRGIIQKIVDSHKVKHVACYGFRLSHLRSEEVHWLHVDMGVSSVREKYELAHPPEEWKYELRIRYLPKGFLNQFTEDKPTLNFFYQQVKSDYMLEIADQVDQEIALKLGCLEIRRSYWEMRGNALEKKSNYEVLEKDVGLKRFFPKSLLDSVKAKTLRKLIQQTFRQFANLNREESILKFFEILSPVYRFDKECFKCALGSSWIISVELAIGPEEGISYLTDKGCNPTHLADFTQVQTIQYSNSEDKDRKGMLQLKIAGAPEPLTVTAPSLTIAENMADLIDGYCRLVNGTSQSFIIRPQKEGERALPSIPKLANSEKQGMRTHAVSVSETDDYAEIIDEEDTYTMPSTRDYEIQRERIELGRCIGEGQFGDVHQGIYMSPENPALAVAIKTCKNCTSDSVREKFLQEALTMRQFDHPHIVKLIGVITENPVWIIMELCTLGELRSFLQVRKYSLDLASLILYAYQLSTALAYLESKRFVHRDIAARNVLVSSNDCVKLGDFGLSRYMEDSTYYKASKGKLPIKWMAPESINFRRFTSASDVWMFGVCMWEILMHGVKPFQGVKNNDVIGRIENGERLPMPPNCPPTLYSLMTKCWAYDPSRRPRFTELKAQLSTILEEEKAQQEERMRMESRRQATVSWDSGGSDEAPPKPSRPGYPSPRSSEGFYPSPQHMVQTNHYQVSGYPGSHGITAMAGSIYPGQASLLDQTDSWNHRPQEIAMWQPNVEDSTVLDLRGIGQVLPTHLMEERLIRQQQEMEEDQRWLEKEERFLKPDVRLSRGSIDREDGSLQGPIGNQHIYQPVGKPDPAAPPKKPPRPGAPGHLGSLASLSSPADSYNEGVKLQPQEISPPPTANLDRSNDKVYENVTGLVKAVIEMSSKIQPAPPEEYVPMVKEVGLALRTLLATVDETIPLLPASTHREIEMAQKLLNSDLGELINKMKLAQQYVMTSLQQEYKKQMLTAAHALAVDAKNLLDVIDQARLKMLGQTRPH
Chain of Follistatin (Homo sapiens) (P19883 whole entry, looked up): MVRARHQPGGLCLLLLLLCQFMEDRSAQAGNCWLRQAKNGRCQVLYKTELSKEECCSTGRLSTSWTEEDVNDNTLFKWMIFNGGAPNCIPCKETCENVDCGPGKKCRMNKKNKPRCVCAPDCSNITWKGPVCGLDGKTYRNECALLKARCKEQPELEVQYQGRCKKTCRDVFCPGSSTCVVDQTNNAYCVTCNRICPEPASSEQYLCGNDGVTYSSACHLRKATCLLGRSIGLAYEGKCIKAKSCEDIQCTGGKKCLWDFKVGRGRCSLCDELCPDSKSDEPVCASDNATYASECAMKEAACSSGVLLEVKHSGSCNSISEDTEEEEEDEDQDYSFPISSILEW

Take `[N-]=[N+]=NCc1ccccc1C[C@@]1(C(N)=O)N=C(c2ccc(OCCCO)cc2)O[C@@H]1c1ccccc1N=[N+]=[N-]`: the composite z-score was 1.16 in assay [1]; 1.24 in assay [2]; 0.0254 in assay [3]; 0.991 in assay [4]; 0.102 in assay [5]; -0.131 in [6]. The composite z-score with Lefty1 was -0.804; in [8], 0.68; in assay [10], 0.336; in [15] it was 1.31; in assay [16], -0.145; in the assay with Torsin-1A (Homo sapiens) [17], 0.369. The composite z-score was 0.409 in the assay with Torsin-1A (Homo sapiens) [18] and -0.455 in assay [19]. Besides, the z-score is 0.306 in assay [7]; -5.46 (inactive) in [9]; -3.18 (inactive) in [11]; 1.33 (inactive) in assay [12]; 1.01 (inactive) in assay [13]; -0.626 (inactive) in [14].
On to `O=C(CS)NCCCCCCNC(=O)[C@H]1C[C@H]2C(=O)NCC(=O)N2[C@H]1c1cccc(OCCO)c1`, for which the composite z-score in assay [1] came to 1.64; in [2], 0.245; in assay [3], 0.128; in [4] it was 0.65; in assay [5], 1.35; in assay [6], 1.56. In addition, the composite z-score with Lefty1 is 0.47; in assay [8], -0.152; in [10], 0.497; in [15], -0.127; in [16], -0.226; with Torsin-1A (Homo sapiens) [17] it was 0.168. Also, the composite z-score in the assay with Torsin-1A (Homo sapiens) [18] stood at 0.442; in assay [19] it was 1.54. For the same molecule, the z-score in assay [7] was -0.698; in assay [9] it was 0.057 (inactive); in assay [11], -2.15 (inactive); in assay [12], -0.525 (inactive); in assay [13], 0.0084 (inactive); in [14], -0.963 (inactive).
As to `C#CCN(C(=O)OC(C)(C)C)[C@H](CO)c1ccccc1`, the composite z-score was 0.137 in [1]; 0.266 in [2]; 0.0987 in assay [3]; -0.0218 in [4]; -0.0032 in assay [5]; 0.579 in assay [6]. For the same molecule, the composite z-score is 0.543 in the assay with Lefty1; -0.174 in assay [8]; -0.1 in assay [10]; -0.314 in assay [15]; -0.128 in assay [16]; 0.435 with Torsin-1A (Homo sapiens) [17]. The figures for the composite z-score (in the assay with Torsin-1A (Homo sapiens) [18]; in assay [19]) were 0.411 and 0.0466, respectively. Besides, the z-score in assay [7] is -0.766; in [9] it was 0.978 (inactive); in assay [11], -1.66 (inactive); in assay [12], -0.141 (inactive); in [13] it was 0.0329 (inactive); in assay [14], -0.653 (inactive).
As for `O=C(NCC(F)(F)F)[C@@H]1c2ccccc2C(=O)N(Cc2cc(C(F)(F)F)cc(C(F)(F)F)c2)[C@H]1c1ccc(CO)cc1`, the composite z-score was 3.22 in assay [1]; 0.0165 in assay [2]; 0.246 in [3]; -0.0773 in assay [4]; 0.647 in assay [5]; 0.295 in assay [6]. The composite z-score is -0.26 in the assay on Lefty1; -0.352 in assay [8]; 0.362 in [10]; -0.49 in assay [15]; 0.0074 in assay [16]; 0.325 in the assay with Torsin-1A (Homo sapiens) [17]. Also, the composite z-score came to 0.201 in the assay with Torsin-1A (Homo sapiens) [18] and 0.363 in [19]. Moreover, the z-score in assay [7] is 1.89; in assay [9] it was 0.839 (inactive); in assay [11] it was -1.49 (inactive); in assay [12], -0.483 (inactive); in [13], 0.701 (inactive); in [14], -1 (inactive).
As to `[N-]=[N+]=NCc1ccccc1[C@H]1OC(c2ccc(OCCCO)cc2)=N[C@@]1(CCS(=O)(=O)c1ccccc1)C(=O)NCCN1CCOCC1`, the composite z-score is 1.35 in assay [1]; 1.27 in assay [2]; 0.907 in assay [3]; 1.04 in assay [4]; 0.777 in assay [5]; 0.188 in [6]. Also, the composite z-score with Lefty1 was -0.237; in assay [8], 0.57; in assay [10] it was 0.806; in assay [15] it was 0.38; in assay [16], 0.54; in the assay with Torsin-1A (Homo sapiens) [17], 0.234. Moreover, the composite z-score in the assay with Torsin-1A (Homo sapiens) [18] is 0.183; in assay [19], -0.597. The z-score in assay [7] is 0.577; in assay [9], -3.06 (inactive); in assay [11], -0.712 (inactive); in [12], -0.561 (inactive); in [13], 0.115 (inactive); in assay [14], -0.871 (inactive).
